Experimental data taken from PubChem BioAssay (Tox21).
Records with an inconclusive call do not appear. Entries that show only a call come without a potency. Active and inactive are the calls of the source. Unless noted, calls follow the shape of the dose curve; as a rule, active = well fitted curve in the direction sought with a large enough effect in the repeat runs; inconclusive = weak or mixed curves; inactive = no such curve, though single readings can be large; an effect the other way counts as inactive or inconclusive. Positions of bridges follow the written chain, without caps; N, C: chain ends. Non-standard residues stand in square brackets, D forms with d. Residues, ends and D or L forms follow the SMILES beside them. Orn = NCCC[C@H](N)C(=O)O; Mpa = O=C(O)CCS

What was measured:
[1] = qHTS assay to test for compound auto fluorescence at 535 nm (green) in HEK293 cells (AID 720680); also: potency is read from the fitted curve at half-maximal effect
[2] = qHTS assay to test for compound auto fluorescence at 460 nm (blue) in HEK293 cell free culture (AID 720681)
Method in brief: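 Blue fluorescence (Ex 405/Em 460 nm, triamterene-equivalent) was read immediately after pin transfer of compound or DMSO into medium (DMEM, 10% FBS) without cells.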

[3] = qHTS assay to test for compound auto fluorescence at 535 nm (green) in HEK293 cell free culture (AID 720682); also: potency is read from the fitted curve at half-maximal effect
Method in brief: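 No cells present: wells hold DMEM supplemented with 10% FBS, into which compound or vehicle is pinned. Green emission is then recorded (485 nm excitation, 535 nm emission) and scaled to fluorescein.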

[4] = qHTS assay to test for compound auto fluorescence at 590 nm (red) in HepG2 cell free culture (AID 720684)
Method in brief: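 No cells present: MEM + 10% FBS only. Compound pinned in, red label read (540/590 nm). Activity = fluorescence equivalent to Rose Bengal sodium.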

[5] = qHTS assay to test for compound auto fluorescence at 460 nm (blue) in HepG2 cell free culture (AID 720685)
Method in brief: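 Cell-free plates of MEM plus 10% FBS received 23 nL compound or DMSO vehicle; blue-channel (405/460 nm) intensity scored against triamterene as reference fluorophore.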

[6] = qHTS assay to test for compound auto fluorescence at 535 nm (green) in HepG2 cell free culture (AID 720686); also: potency is read from the fitted curve at half-maximal effect
[7] = qHTS assay to test for compound auto fluorescence at 460 nm (blue) in HepG2 cells (AID 720687)
Method in brief: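 Blue-channel autofluorescence (Ex/Em 405/460 nm, triamterene-equivalent) was measured after 1 hr compound exposure at 37 C, 5% CO2. Cells were HepG2, plated overnight at 37 C in MEM plus 10% FBS.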

[8] = molecular target: Glucocorticoid receptor (Homo sapiens) (UniProt P04150); test: qHTS assay to identify small molecule agonists of the glucocorticoid receptor (GR) signaling pathway (AID 720691; active = well fitted activation curve with a large enough effect in the signal ratio in the repeat runs, not every such curve was filed as active; the % refers to the signal ratio; also: potency is read from the fitted curve at half-maximal effect); details: GR-bla HeLa, beta-lactamase reporter ratio, 18 h; activation: at 62.4 µM (top of the series)
Method in brief: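 Cells: GR-bla HeLa, endogenous GR with stably integrated GRE-beta-lactamase reporter. Treatment 18 h, 37 C, compounds delivered in DMSO. Detection via LiveBLAzer B/G FRET substrate, 2 h RT, fluorescence intensity.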

[9] = qHTS assay to identify small molecule antagonists of the glucocorticoid receptor (GR) signaling pathway - cell viability counter screen (AID 720693); also: nearly all actives have a fitted effect of over 55% in size
[10] = qHTS assay for identifying genotoxic compounds that show differential cytotoxicity against isogenic chicken DT40 cell lines with known DNA damage response pathways - wild type cell line (AID 743012); also: nearly all actives have a fitted effect of over 60% in size; also: potency is read from the fitted curve at half-maximal effect
Method in brief: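 Luminescent ATP viability signal (CellTiter-Glo, 30 min RT) recorded after wild type DT40 cells were incubated with compounds for 40 h at 37 C/5% CO2.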

[11] = qHTS assay for identifying genotoxic compounds that show differential cytotoxicity against isogenic chicken DT40 cell lines with known DNA damage response pathways - Rev3 mutant cell line (AID 743014); also: nearly all actives have a fitted effect of over 55% in size; also: potency is read from the fitted curve at half-maximal effect
[12] = qHTS assay for identifying genotoxic compounds that show differential cytotoxicity against isogenic chicken DT40 cell lines with known DNA damage response pathways - Rad54/Ku70 mutant cell line (AID 743015); also: nearly all actives have a fitted effect of over 60% in size; also: potency is read from the fitted curve at half-maximal effect
[13] = qHTS assay to identify small molecule antagonists of the androgen receptor (AR) signaling pathway using the MDA cell line - cell viability counter screen (AID 743041; also: nearly all actives have a fitted effect of over 45% in size; also: potency is read from the fitted curve at half-maximal effect)
Method in brief: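 Using the breast carcinoma line MDA-kb2 AR-luc, test chemicals were co-incubated with R1881 for 16 h; CellTiter-Fluor reagent, added at 15.5 h, provided a fluorescence measure of live cells.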

[14] = molecular target: Glucocorticoid receptor (Homo sapiens) (UniProt P04150); test: qHTS assay to identify small molecule antagonists of the glucocorticoid receptor (GR) signaling pathway (AID 720692; active = well fitted inhibition curve with a large enough effect in the signal ratio in the repeat runs, not every such curve was filed as active; the % refers to the signal ratio)
Method in brief: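 Quantitative HTS in antagonist format: HeLa cells expressing endogenous GR and a stably integrated GRE-bla reporter, stimulated with 5 nM dexamethasone (final) alongside test compounds for 18 h.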

[15] = qHTS assay to identify small molecule antagonists of the androgen receptor (AR) signaling pathway - cell viability counter screen (AID 743033; also: nearly all actives have a fitted effect of over 45% in size; also: potency is read from the fitted curve at half-maximal effect)
[16] = molecular target: Androgen receptor (Homo sapiens) (UniProt P10275); test: qHTS assay to identify small molecule agonists of the androgen receptor (AR) signaling pathway using the MDA cell line (AID 743040; also: nearly all actives have a fitted effect of over 20% in size; also: potency is read from the fitted curve at half-maximal effect)
Method in brief: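 Stable MMTV-luciferase reporter in MDA-kb2 cells; note the promoter carries GR as well as AR response elements. 16 h compound treatment, 37C, 0% CO2; ONE-Glo luminescence endpoint.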

[17] = molecular target: Androgen receptor (Homo sapiens) (UniProt P10275); test: qHTS assay to identify small molecule antagonists of the androgen receptor (AR) signaling pathway using the MDA cell line (AID 743042; also: nearly all actives have a fitted effect of over 55% in size)
Method in brief: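 Antagonist mode: compounds plus R1881 agonist added to MDA-kb2 AR-luc cells, incubated 16 h at 37C. Luciferase reporter luminescence quantified, with multiplexed CellTiter-Fluor readout for cell viability.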

[18] = molecular target: Androgen receptor (Homo sapiens) (UniProt P10275); test: qHTS assay to identify small molecule antagonists of the androgen receptor (AR) signaling pathway (AID 743035; active = well fitted inhibition curve with a large enough effect in the signal ratio in the repeat runs, not every such curve was filed as active; the % refers to the signal ratio; also: potency is read from the fitted curve at half-maximal effect)
Method in brief: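 Quantitative HTS of the Tox21 10K library used HEK293 AR-UAS-bla cells stimulated with R1881 alongside compound for 16 h at 37C, followed by beta-lactamase FRET detection (LiveBLAzer B/G, 2 h, RT).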

[19] = molecular target: Androgen receptor (Homo sapiens) (UniProt P10275); test: qHTS assay to identify small molecule agonists of the androgen receptor (AR) signaling pathway (AID 743036; active = well fitted activation curve with a large enough effect in the signal ratio in the repeat runs, with a control signal flat, not every such curve was filed as active; the % refers to the signal ratio)
Method in brief: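 Quantitative HTS of the Tox21 10K library in HEK293 cells bearing a stably integrated UAS-controlled beta-lactamase reporter. Compound exposure lasted 16 h at 37C. Reporter activity was detected by FRET substrate fluorescence after 2 h at room temperature.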

[20] = qHTS assay to test for compound auto fluorescence at 590 nm (red) in HEK293 cell free culture (AID 720683)
Method in brief: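 Red-channel autofluorescence of compounds in culture medium (DMEM, 10% FBS), no cells, measured at 540/590 nm. Rose Bengal sodium is the reference fluorophore for equivalence.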
Tags tell the direction and shape of the fitted curve or compound fluorescence and quenching.

Sequence of Glucocorticoid receptor (Homo sapiens) (P04150 whole entry, looked up): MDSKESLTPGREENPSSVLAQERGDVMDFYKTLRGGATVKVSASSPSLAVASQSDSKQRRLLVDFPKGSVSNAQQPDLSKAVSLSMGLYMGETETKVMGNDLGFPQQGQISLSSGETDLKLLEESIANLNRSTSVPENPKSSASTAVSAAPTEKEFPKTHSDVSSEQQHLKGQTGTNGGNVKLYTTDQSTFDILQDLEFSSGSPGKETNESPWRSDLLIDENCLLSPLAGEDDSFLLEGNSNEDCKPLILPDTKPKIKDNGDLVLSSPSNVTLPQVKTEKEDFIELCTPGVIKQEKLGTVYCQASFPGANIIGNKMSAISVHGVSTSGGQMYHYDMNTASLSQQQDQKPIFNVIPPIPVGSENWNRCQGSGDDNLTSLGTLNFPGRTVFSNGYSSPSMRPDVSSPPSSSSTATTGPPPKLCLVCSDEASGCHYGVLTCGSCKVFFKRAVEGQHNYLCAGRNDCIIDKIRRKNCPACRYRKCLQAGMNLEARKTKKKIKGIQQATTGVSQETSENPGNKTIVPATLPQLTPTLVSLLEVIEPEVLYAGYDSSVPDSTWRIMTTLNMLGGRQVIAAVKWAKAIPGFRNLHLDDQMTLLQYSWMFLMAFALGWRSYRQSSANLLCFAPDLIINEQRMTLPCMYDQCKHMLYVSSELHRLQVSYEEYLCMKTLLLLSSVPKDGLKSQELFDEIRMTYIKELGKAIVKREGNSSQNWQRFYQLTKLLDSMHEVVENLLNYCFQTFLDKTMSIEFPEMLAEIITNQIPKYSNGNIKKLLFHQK
Sequence of Androgen receptor (Homo sapiens) (P10275 whole entry, looked up): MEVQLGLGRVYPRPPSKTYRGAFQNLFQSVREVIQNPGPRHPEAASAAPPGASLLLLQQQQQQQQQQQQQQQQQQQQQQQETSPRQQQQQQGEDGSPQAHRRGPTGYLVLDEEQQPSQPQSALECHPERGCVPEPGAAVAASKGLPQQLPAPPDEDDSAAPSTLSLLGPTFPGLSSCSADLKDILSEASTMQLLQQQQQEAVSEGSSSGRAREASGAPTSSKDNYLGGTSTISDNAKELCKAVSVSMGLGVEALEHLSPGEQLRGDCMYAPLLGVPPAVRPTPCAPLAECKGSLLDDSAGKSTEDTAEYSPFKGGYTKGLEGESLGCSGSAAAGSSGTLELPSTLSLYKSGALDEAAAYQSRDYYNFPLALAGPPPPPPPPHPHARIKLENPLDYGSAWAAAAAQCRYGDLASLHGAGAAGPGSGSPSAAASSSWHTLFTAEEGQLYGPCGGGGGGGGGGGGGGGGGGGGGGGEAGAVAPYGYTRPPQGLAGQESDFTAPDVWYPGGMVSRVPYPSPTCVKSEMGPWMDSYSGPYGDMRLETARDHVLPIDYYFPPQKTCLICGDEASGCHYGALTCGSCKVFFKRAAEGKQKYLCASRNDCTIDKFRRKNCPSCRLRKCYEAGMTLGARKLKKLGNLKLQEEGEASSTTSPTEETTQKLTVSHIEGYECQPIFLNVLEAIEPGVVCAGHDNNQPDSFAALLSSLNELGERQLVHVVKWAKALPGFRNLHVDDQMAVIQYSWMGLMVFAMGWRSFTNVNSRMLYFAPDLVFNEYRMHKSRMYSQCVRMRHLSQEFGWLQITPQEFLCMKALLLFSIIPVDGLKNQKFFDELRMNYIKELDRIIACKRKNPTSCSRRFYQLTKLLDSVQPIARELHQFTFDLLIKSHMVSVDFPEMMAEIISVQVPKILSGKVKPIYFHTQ

SMILES | Potency [1] | Potency [2] | Potency [3] | Potency [4] | outcome [5] | Potency [6] | outcome [7] | Potency [8] | Potency [9] | Potency [10] | Potency [11] | Potency [12] | Potency [13] | Potency [14] | Potency [15] | Potency [16] | Potency [17] | Potency [18] | Potency [19] | Potency [20]
CCN(CC)CCCC(C)Nc1cc(/C=C/c2ccccc2Cl)nc2cc(Cl)ccc12 (stereo not drawn) | inactive | inactive | inactive | inactive | inactive | inactive | inactive | inactive | inactive | 26.6 µM (active) | 29.8 µM (active) | 29.8 µM (active) | inactive | – | – | – | – | – | – | –
CC(C)[C@H](N)C(=O)OCC(CO)OCn1cnc2c(=O)[nH]c(N)nc21 (stereo partly drawn) | inactive | inactive | inactive | inactive | inactive | inactive | inactive | inactive | inactive | inactive | inactive | – | inactive | inactive | inactive | – | – | – | – | –
C[N+]1(C)[C@@H]2CC(OC(=O)C(O)(c3cccs3)c3cccs3)C[C@H]1[C@@H]1O[C@@H]12 (stereo partly drawn) | inactive | inactive | inactive | inactive | inactive | inactive | inactive | – | inactive | – | inactive | inactive | inactive | inactive | – | – | – | – | – | –
O=S(O)CNc1ccc(S(=O)(=O)c2ccc(NCS(=O)O)cc2)cc1 | inactive | inactive | inactive | inactive | inactive | inactive | inactive | – | inactive | inactive | inactive | inactive | inactive | – | inactive | – | – | – | – | –
CC(C)=CCC/C(C)=C/C=C/C(C)=C/C=C/C(C)=C/C=C/C=C(C)/C=C/C=C(C)/C=C/C=C(\C)CCC=C(C)C | inactive | inactive | inactive | inactive | inactive | inactive | inactive | inactive | inactive | – | – | – | inactive | inactive | inactive | inactive | inactive | – | – | –
CCC(=O)OCC(=O)[C@@]1(OC(=O)CC)[C@@H](C)C[C@H]2[C@@H]3CCC4=CC(=O)C=C[C@]4(C)[C@@]3(Cl)[C@@H](O)C[C@@]21C | inactive | inactive | inactive | inactive | inactive | inactive | inactive | – | inactive | 13.3 µM (active) | 15 µM (active) | 13.3 µM (active) | inactive | – | inactive | 0.0094 µM (active) | inactive | – | – | –
C[N+]1(C)CCN(CC(O)(c2ccccc2)C2CCCCC2)CC1 (stereo not drawn) | inactive | inactive | inactive | inactive | inactive | inactive | inactive | inactive | inactive | inactive | – | inactive | inactive | inactive | inactive | inactive | inactive | inactive | inactive | –
Cc1cc2nc3c(=O)[nH]c(=O)nc-3n(C[C@H](O)[C@H](O)[C@H](O)COP(=O)(O)OP(=O)(O)OC[C@H]3O[C@@H](n4cnc5c(N)ncnc54)[C@H](O)[C@@H]3O)c2cc1C | 22.4 µM [fluorescent] (active) | – | 15.8 µM [fluorescent] (active) | inactive | inactive | 12.6 µM [fluorescent] (active) | inactive | inactive | inactive | inactive | inactive | inactive | – | – | inactive | inactive | inactive | – | – | inactive
Cc1cc(/C=C/c2ccc3cc(N(C)C)ccc3[n+]2C)c(C)n1-c1ccccc1 | inactive | inactive | inactive | – | inactive | inactive | inactive | inactive | inactive | – | – | – | 2.66 µM (active) | – | 4.56 µM (active) | – | – | – | – | –
CCN(CC)CCOc1ccc(-c2nc3cc(Cl)ccc3s2)cc1 | inactive | inactive | inactive | – | inactive | inactive | inactive | inactive | – | 0.944 µM (active) | 1.06 µM (active) | 1.06 µM (active) | – | – | 23.9 µM (active) | – | – | – | – | –
O=c1oc2cc(O)ccc2s1 | inactive | inactive | inactive | inactive | inactive | inactive | inactive | inactive | inactive | inactive | inactive | inactive | – | – | inactive | – | – | – | – | –
C[C@]12C=CC(=O)N[C@@H]1CC[C@@H]1[C@@H]2CC[C@]2(C)[C@@H](C(=O)Nc3cc(C(F)(F)F)ccc3C(F)(F)F)CC[C@@H]12 | inactive | inactive | inactive | inactive | – | inactive | inactive | 26.8 µM (active) | inactive | 4.22 µM (active) | – | 2.66 µM (active) | – | – | inactive | – | – | – | – | –
CCOc1ccc(C[C@H]2NC(=O)CCSSC[C@@H](C(=O)N3CCC[C@H]3C(=O)N[C@@H](CCCN)C(=O)NCC(N)=O)NC(=O)[C@H](CC(N)=O)NC(=O)[C@H]([C@@H](C)O)NC(=O)[C@H]([C@@H](C)CC)NC2=O)cc1 ([Mpa][dY](Et)ITNCP[Orn]G-NH2; disulfide 1-6) | inactive | inactive | inactive | inactive | inactive | inactive | inactive | inactive | inactive | inactive | inactive | inactive | inactive | – | inactive | inactive | inactive | inactive | inactive | –
O=C1C(=O)c2ncccc2-c2cccnc21 | inactive | – | inactive | – | – | inactive | – | inactive | inactive | 5.96 µM (active) | 8.41 µM (active) | 4.22 µM (active) | inactive | – | – | inactive | inactive | 23.9 µM (active) | – | inactive
COc1ccc(CNCC(O)COc2ccc3[nH]c(=O)ccc3c2)cc1OC (stereo not drawn) | inactive | inactive | inactive | inactive | inactive | inactive | inactive | inactive | inactive | – | inactive | inactive | inactive | – | inactive | – | – | – | – | –
C#CCC(Cc1cnc2nc(N)nc(N)c2n1)c1ccc(C(=O)N[C@@H](CCC(=O)O)C(=O)O)cc1 (stereo partly drawn) | inactive | – | inactive | inactive | – | inactive | – | inactive | inactive | – | 0.0168 µM (active) | 0.0237 µM (active) | inactive | inactive | 0.169 µM (active) | inactive | inactive | inactive | – | inactive
